The values that follow come from PubChem BioAssay (EPA / NIEHS).

Test [1] deals with Retinoic acid receptor RXR-alpha (Homo sapiens) (UniProt P19793). Nature of the test: ATG_RXRa_TRANS: Attagene TRANS-FACTORIAL HepG2 Assay for human Retinoid X Receptor alpha (RXRa) (AID 2283012; active = hit-call score of the fitted dose curve at least 0.9, where 1 is the maximum). In a few lines:
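Transient transfection of human HepG2 with multiple GAL4-UAS reporter constructs; 24 h compound exposure; total RNA isolated, reverse-transcribed, PCR-amplified, 6-FAM labelled, HpaI-cut, resolved by capillary electrophoresis. Positive-direction fit versus DMSO.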

Test [2] has as its target human Retinoid X Receptor beta (RXRb), RXRB (gene 6257) (UniProt P28702). Nature of the test: ATG_RXRb_TRANS: Attagene TRANS-FACTORIAL HepG2 Assay for human Retinoid X Receptor beta (RXRb) (AID 2283013; active = hit-call score of the fitted dose curve at least 0.9, where 1 is the maximum). In a few lines: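 Transfect HepG2 with GAL4-UAS multi-reporter constructs (chimeric NR-Gal4, TRANS format); dose compound 24 h; isolate RNA, RT-PCR, FAM primer extension, HpaI digest; quantify by capillary electrophoresis; positive direction vs DMSO.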

Test [3] addresses human Thyroid Receptor alpha (THRa1), THRA (gene 7067) (UniProt P10827). Nature of the test: ATG_THRa1_TRANS: Attagene TRANS-FACTORIAL HepG2 Assay for human Thyroid Receptor alpha (THRa1) (AID 2283014; active = hit-call score of the fitted dose curve at least 0.9, where 1 is the maximum). In a few lines: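 Measured here is mRNA from a GAL4-UAS reporter in transfected HepG2 cells carrying a Gal4-fused receptor, 24 h post-dose. DMSO served as negative control and baseline.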

Read-out in test [4]: E-selectin (Homo sapiens) (UniProt P16581)
Nature of the test: BSK_3C_Eselectin: BioMAP Diversity Plus: 3C Assay for Eselectin Biomarker Activity (AID 2283015).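 Also: cell surface E-selectin protein quantified by ELISA 24 h after dosing.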 The note with it: primary human endothelial cells (HUVEC); actives raise or lower the signal. In a few lines:
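Endpoint derived by bidirectional fitting against DMSO vehicle; signal is ELISA-detected E-selectin from primary HUVEC at 24 h post-dosing, with parallel SRB staining (0.1% SRB, 560 nm) flagging cytotoxicity.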

Read-out in test [5]: Interleukin-1 alpha (IL1a), IL1A (gene 3552)
The test can be described thus: BSK_BE3C_IL1a: BioMAP Diversity Plus: BE3C Assay for Interleukin-1 alpha (IL1a) Biomarker Activity (AID 2283016). The settings on record: primary human bronchial epithelial cells; actives raise or lower the signal. In a few lines:
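BE3C primary human bronchial epithelium; cpd 24 h; IL-1a by ELISA; bidirectional fit vs DMSO; parallel SRB (0.1% SRB, 10% TCA fix, 560 nm) for cytotoxicity.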

Read-out in test [6]: Monocyte Chemoattractant Protein-1 (MCP1), CCL2 (gene 6347)
Nature of the test: BSK_3C_MCP1: BioMAP Diversity Plus: 3C Assay for Monocyte Chemoattractant Protein-1 (MCP1) Biomarker Activity (AID 2283017). The note with it: primary human endothelial cells (HUVEC); actives raise or lower the signal. In short, it runs like this:
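Using human vascular primary endothelium, researchers measured MCP-1 by ELISA 24 h after treatment, with DMSO serving as negative control for bidirectional fitting.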

Read-out in test [7]: Monocyte Chemoattractant Protein-1 (MCP1), CCL2 (gene 6347)
Nature of the test: BSK_4H_MCP1: BioMAP Diversity Plus: 4H Assay for Monocyte Chemoattractant Protein-1 (MCP1) Biomarker Activity (AID 2283018). The note with it: primary human endothelial cells (HUVEC); actives raise or lower the signal. In short, it runs like this:
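ELISA read-out of MCP-1 from human vascular endothelial primary cells taken at 24 hours after compound exposure. Activity was fitted in both directions relative to DMSO, which served as negative control.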

Read-out in test [8]: Human Leukocyte Antigen - DR isotype (HLADR), HLA-DRA (gene 3122)
Nature of the test: BSK_3C_HLADR: BioMAP Diversity Plus: 3C Assay for Human Leukocyte Antigen - DR isotype (HLADR) Biomarker Activity (AID 2283019).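 Also: ELISA of cell-surface HLA-DR on HUVEC 24 h after dosing.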 The settings on record: primary human endothelial cells (HUVEC); actives raise or lower the signal. In short, it runs like this: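 Compound added to primary HUVEC cultures, 24 h incubation, then HLA-DR determined by ELISA; endpoint derived by bidirectional fitting relative to DMSO negative control.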

Read-out in test [9]: Interleukin-8 (IL8), CXCL8 (gene 3576)
The test can be described thus: BSK_3C_IL8: BioMAP Diversity Plus: 3C Assay for Interleukin-8 (IL8) Biomarker Activity (AID 2283020). The note with it: primary human endothelial cells (HUVEC); actives raise or lower the signal. In short, it runs like this: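 ELISA read-out of IL-8 from human umbilical vein endothelium, measured 24 h after chemical dosing. Activity is expressed relative to DMSO negative control, with both increases and decreases fitted.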

Read-out in test [10]: Monokine induced gamma interferon (MIG), CXCL9 (gene 4283)
The test can be described thus: BSK_3C_MIG: BioMAP Diversity Plus: 3C Assay for Monokine induced gamma interferon (MIG) Biomarker Activity (AID 2283021). The settings on record: primary human endothelial cells (HUVEC); actives raise or lower the signal. In a few lines:
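Read-out is ELISA detection of MIG on human umbilical vein endothelial cells, taken 24 h after dosing. Gain or loss of signal was scored relative to DMSO controls using bidirectional curve fitting.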

Test [11] has as its target human Vitamin D Receptor (VDR), VDR (gene 7421) (UniProt P11473). Nature of the test: ATG_VDR_TRANS: Attagene TRANS-FACTORIAL HepG2 Assay for human Vitamin D Receptor (VDR) (AID 2283022; active = hit-call score of the fitted dose curve at least 0.9, where 1 is the maximum). In a few lines: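 Multiplexed TRANS reporter in HepG2; 24 h treatment; reporter mRNA by RT-PCR plus capillary electrophoresis; upregulation scored relative to DMSO.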
Test [12] is described as follows: BSK_3C_SRB: Viability Assessment in the BioMAP Diversity Plus: 3C Assay (AID 2283023).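 Also: fitted both ways against DMSO so a hit may be signal rise or drop.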 The note with it: primary human endothelial cells (HUVEC). In short, it runs like this:
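Overt cytotoxicity is gauged in parallel confluent HUVEC cultures by SRB total-protein staining at the time of biomarker measurement, 24 h after dosing. Gain or loss of signal is fitted versus DMSO.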

Read-out in test [13]: Matrix Metallopeptidase 1 (MMP1), MMP1 (gene 4312)
The test can be described thus: BSK_BE3C_MMP1: BioMAP Diversity Plus: BE3C Assay for Matrix Metallopeptidase 1 (MMP1) Biomarker Activity (AID 2283024). The settings on record: primary human bronchial epithelial cells; actives raise or lower the signal. In a few lines:
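Human bronchial epithelial cells (BE3C system) exposed to compound for 24 h; MMP1 then quantified by ELISA. Activity was fitted in both directions relative to DMSO.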

Test [14] is described as follows: BSK_3C_Vis: BioMAP Diversity Plus: 3C Assay for Morphology Visualization (AID 2283025).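 Also: fitted both ways so gain or loss versus DMSO counts.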 The note with it: primary human endothelial cells (HUVEC). In short, it runs like this:
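Chemicals were added to primary human umbilical vein endothelium, cells were incubated 24 h, and morphology was then visualized by light microscopy. Gain or loss of signal was fitted bidirectionally relative to DMSO.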

Read-out in test [15]: Pselectin, SELP (gene 6403)
Nature of the test: BSK_4H_Pselectin: BioMAP Diversity Plus: 4H Assay for Pselectin Biomarker Activity (AID 2283026). The settings on record: primary human endothelial cells (HUVEC); actives raise or lower the signal. In short, it runs like this: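 ELISA read-out of P-selectin on human umbilical vein endothelium after 24 h of dosing. Values derive from bidirectional fitting relative to DMSO. Parallel SRB protein staining flagged overt cytotoxicity.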

The nature of test [16]: BSK_4H_SRB: Viability Assessment in the BioMAP Diversity Plus: 4H Assay (AID 2283027).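 Also: cells exposed to compound for 24 h before staining.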 The settings on record: primary human endothelial cells (HUVEC). In short, it runs like this: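 Human umbilical vein endothelial cells were dosed with chemical and, after 24 h, fixed with 10% TCA, stained with 0.1% sulforhodamine B, and read at 560 nm to give total protein as a cytotoxicity measure. Bidirectional fitting relative to DMSO control.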

The nature of test [17]: BSK_BE3C_SRB: Viability Assessment in the BioMAP Diversity Plus: BE3C Assay (AID 2283028). The note with it: primary human bronchial epithelial cells. In a few lines:
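SRB total-protein staining (0.1%, after TCA fixation) of chemically dosed human bronchial epithelial primary cells at 24 h; DMSO serves as the negative control for bidirectional curve fitting.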

Read-out in test [18]: Thrombomodulin, THBD (gene 7056)
The test can be described thus: BSK_3C_Thrombomodulin: BioMAP Diversity Plus: 3C Assay for Thrombomodulin Biomarker Activity (AID 2283029). The settings on record: primary human endothelial cells (HUVEC); actives raise or lower the signal. In short, it runs like this:
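Read-out is ELISA of thrombomodulin on human umbilical vein endothelium 24 h after chemical dosing. Gain or loss of signal is scored relative to DMSO. Overt cytotoxicity is checked in parallel cultures by sulforhodamine B staining.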

Read-out in test [19]: Urokinase-type plasminogen activator receptor (uPAR), PLAUR (gene 5329)
The test can be described thus: BSK_4H_uPAR: BioMAP Diversity Plus: 4H Assay for Urokinase-type plasminogen activator receptor (uPAR) Biomarker Activity (AID 2283030). The note with it: primary human endothelial cells (HUVEC); actives raise or lower the signal. In a few lines:
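Endpoint derived via bidirectional curve fitting against DMSO baseline; readout was ELISA detection of uPAR on umbilical vein endothelial cells at 24 h post-treatment, with SRB-stained parallel cultures assessing cytotoxicity.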

Test [20] deals with human RAR-related Orphan Receptor gamma (RORg), RORC (gene 6097) (UniProt P51449). The test can be described thus: ATG_RORg_TRANS: Attagene TRANS-FACTORIAL HepG2 Assay for human RAR-related Orphan Receptor gamma (RORg) (AID 2283011; active = hit-call score of the fitted dose curve at least 0.9, where 1 is the maximum). In short, it runs like this: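 Chimeric RORg-Gal4 transactivation in transfected HepG2; 24 h exposure; RT-PCR/capillary electrophoresis readout of reporter mRNA, DMSO baseline.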

Results filed as inconclusive are left out. Activity calls are given as the source filed them. The calls were made as follows, unless noted: active = hit-call score of the fitted dose curve at least 0.9, where 1 is the maximum; inactive = score below 0.9.

Sequence of human Vitamin D Receptor (VDR), VDR (gene 7421) (P11473 whole entry, looked up): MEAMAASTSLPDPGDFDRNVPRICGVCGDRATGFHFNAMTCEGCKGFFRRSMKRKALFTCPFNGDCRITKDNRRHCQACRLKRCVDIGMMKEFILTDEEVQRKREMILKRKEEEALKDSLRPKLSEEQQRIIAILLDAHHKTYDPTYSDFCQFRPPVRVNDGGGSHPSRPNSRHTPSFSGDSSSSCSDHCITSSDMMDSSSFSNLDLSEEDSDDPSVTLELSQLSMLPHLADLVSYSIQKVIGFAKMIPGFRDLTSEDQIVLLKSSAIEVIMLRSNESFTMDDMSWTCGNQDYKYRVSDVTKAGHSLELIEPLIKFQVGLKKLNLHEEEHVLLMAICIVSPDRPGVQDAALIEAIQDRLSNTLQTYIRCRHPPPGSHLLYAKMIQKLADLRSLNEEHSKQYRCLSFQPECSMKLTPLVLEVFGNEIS
Sequence of human Thyroid Receptor alpha (THRa1), THRA (gene 7067) (P10827 whole entry, looked up, the tested form may be a part): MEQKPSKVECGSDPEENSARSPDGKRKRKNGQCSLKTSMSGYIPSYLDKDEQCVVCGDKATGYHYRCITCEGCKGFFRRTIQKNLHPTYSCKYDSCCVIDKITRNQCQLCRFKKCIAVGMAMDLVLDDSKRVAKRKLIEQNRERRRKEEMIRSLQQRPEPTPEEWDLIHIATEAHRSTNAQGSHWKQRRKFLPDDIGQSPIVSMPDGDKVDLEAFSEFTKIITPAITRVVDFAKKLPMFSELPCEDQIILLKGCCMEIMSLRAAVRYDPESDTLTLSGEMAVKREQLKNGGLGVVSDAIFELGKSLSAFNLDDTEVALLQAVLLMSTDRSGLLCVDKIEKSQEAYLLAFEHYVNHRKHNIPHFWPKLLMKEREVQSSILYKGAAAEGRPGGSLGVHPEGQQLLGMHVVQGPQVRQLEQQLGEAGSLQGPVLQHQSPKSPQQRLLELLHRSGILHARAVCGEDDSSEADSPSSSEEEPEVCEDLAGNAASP
Sequence of E-selectin (Homo sapiens) (P16581 whole entry, looked up): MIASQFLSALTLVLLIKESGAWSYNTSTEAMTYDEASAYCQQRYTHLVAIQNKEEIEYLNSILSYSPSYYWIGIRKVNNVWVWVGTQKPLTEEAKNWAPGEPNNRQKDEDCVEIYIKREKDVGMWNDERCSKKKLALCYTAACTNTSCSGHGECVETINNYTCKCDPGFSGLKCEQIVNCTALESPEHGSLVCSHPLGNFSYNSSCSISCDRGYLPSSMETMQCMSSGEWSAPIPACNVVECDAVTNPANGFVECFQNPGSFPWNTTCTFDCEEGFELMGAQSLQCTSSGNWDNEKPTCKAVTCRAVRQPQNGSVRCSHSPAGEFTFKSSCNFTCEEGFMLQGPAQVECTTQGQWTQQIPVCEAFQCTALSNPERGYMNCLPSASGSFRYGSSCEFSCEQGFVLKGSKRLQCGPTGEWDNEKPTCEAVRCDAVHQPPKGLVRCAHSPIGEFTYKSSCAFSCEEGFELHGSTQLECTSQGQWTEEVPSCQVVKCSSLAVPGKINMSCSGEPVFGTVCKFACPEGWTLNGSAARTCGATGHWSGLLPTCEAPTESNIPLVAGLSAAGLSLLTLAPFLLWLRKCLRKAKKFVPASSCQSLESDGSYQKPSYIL
Sequence of human Retinoid X Receptor beta (RXRb), RXRB (gene 6257) (P28702 whole entry, looked up, the tested form may be a part): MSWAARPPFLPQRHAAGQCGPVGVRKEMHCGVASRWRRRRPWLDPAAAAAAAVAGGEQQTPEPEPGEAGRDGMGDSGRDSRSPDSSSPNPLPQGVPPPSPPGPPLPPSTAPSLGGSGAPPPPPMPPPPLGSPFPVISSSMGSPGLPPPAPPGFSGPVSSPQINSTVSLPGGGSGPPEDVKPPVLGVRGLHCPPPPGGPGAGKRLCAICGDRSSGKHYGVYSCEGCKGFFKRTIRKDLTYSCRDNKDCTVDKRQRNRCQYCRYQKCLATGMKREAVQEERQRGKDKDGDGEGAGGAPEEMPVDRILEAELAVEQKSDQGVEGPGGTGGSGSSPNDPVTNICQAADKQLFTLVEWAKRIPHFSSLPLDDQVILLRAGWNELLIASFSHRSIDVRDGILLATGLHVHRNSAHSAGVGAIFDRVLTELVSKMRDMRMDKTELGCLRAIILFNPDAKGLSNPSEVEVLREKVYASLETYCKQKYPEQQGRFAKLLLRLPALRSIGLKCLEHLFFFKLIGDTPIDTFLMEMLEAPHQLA
Sequence of Retinoic acid receptor RXR-alpha (Homo sapiens) (P19793 whole entry, looked up, the tested form may be a part): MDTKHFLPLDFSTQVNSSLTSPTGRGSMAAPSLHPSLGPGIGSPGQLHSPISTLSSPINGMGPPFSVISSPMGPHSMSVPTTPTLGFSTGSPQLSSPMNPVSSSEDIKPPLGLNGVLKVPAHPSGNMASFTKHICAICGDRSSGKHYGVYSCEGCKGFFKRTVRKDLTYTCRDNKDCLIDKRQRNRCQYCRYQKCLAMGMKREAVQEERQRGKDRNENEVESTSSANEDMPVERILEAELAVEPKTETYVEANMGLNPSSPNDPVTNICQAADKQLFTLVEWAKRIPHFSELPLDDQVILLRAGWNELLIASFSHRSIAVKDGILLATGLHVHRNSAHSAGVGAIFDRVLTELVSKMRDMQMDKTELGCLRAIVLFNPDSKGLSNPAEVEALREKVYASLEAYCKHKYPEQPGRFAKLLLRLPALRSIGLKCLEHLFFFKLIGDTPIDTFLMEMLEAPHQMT
Sequence of human RAR-related Orphan Receptor gamma (RORg), RORC (gene 6097) (P51449 whole entry, looked up, the tested form may be a part): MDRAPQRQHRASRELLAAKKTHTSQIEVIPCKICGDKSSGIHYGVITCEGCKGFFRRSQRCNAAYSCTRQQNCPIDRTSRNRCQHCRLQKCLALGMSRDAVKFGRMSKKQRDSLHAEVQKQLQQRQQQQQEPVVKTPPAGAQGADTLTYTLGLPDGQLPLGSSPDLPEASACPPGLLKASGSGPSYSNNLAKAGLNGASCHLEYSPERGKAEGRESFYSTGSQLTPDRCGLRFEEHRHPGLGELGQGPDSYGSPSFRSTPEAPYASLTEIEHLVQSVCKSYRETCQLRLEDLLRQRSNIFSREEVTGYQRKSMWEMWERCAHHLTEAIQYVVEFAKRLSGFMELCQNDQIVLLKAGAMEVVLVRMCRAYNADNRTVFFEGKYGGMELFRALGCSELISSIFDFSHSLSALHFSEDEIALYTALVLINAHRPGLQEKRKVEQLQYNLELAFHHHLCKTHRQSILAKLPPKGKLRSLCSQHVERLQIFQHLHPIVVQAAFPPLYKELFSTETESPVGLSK

Regarding `O=S(=O)(O)c1ccc(N=Nc2c(O)ccc3cc(S(=O)(=O)O)ccc23)cc1`, the outcome in test [1], in test [2], in test [3], in [4], in [5] and in [6] was inactive. For the same molecule, the result in test [7], in [8], in [9], in test [10], in test [11] and in test [12] was inactive. In addition, the result in test [13], in test [14], in [15], in [16], in test [17] and in test [18] was inactive. Besides, the result in [19] was inactive.
As to `CC[C@H](C)C(=O)O[C@H]1C[C@H](O)C=C2C=C[C@H](C)[C@H](CC[C@@H](O)C[C@@H](O)CC(=O)O)[C@H]21`, the molecule was classed as inactive in test [20], in test [2], in [3], in [4], in test [5] and in test [6]. Also, the outcome in test [7], in test [8], in test [9], in [10], in [11] and in test [12] was inactive. For the same molecule, the outcome in test [13], in test [14], in test [15], in [16], in test [17] and in [18] was inactive. Also, the result in [19] was inactive.
As for `C[C@@H](Oc1ccc(CNC(=O)c2cccnc2Oc2ccc3c(c2)OCO3)c(F)c1)C(=O)O`, the result in [1], in [2], in test [3], in [4], in test [5] and in test [7] was inactive. In addition, the outcome in [8], in test [9], in test [10], in test [12], in [13] and in [14] was inactive. In addition, the outcome in [15], in test [16], in test [17], in [18] and in [19] was inactive.
Consider `FC(F)C(F)(F)COCC1CO1` (stereo not given), for which the molecule was classed as inactive in test [20], in [1], in test [5], in [7], in test [8] and in [9]. The result in test [10], in [11], in [12], in test [13], in test [15] and in [16] was inactive. Besides, the outcome in test [17], in test [18] and in test [19] was inactive.
As to `CCc1cccc(CC)c1N`, the molecule was classed as inactive in test [20], in [3], in test [4], in [5], in test [7] and in test [8]. Besides, the outcome in test [9], in test [10], in test [12], in test [13], in test [14] and in test [15] was inactive. In addition, the outcome in test [16], in test [17], in test [18] and in test [19] was inactive. In test [2], the AC50 was 100 µM (active).
With `CC1(C)C(=O)N(Cl)C(=O)N1Cl`, the result in test [20], in test [4], in [5], in [7], in [8] and in test [9] was inactive. Moreover, the outcome in test [10], in test [12], in [13], in [14], in test [15] and in test [16] was inactive. For the same molecule, the outcome in test [17], in test [18] and in [19] was inactive.
Regarding `CCCc1ccccc1`, the call in test [1], in test [2], in test [3], in test [4], in [5] and in test [7] was inactive. In addition, the outcome in test [8], in [9], in test [10], in [11], in test [12] and in [13] was inactive. Also, the outcome in test [14], in [15], in test [16], in test [17], in test [18] and in [19] was inactive.

The AC50 is the concentration giving half of the maximal activity seen.
